According to PubChem BioAssay (EPA / NIEHS):
Activity calls are given as the source filed them. The calls were made as follows: active = hit-call score of the fitted dose curve at least 0.9, where 1 is the maximum; inactive = score below 0.9.

Key:
[1] = read-out: Monokine induced gamma interferon (MIG), CXCL9 (gene 4283); assay: BSK_3C_MIG: BioMAP Diversity Plus: 3C Assay for Monokine induced gamma interferon (MIG) Biomarker Activity (AID 2283021); settings: primary human endothelial cells (HUVEC); actives raise or lower the signal
Outline: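 Primary human umbilical vein endothelial cells in the 3C system were exposed to chemical for 24 h, after which MIG was quantified by ELISA. Activity was fitted bidirectionally against DMSO as negative control and baseline.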

[2] = BSK_3C_SRB: Viability Assessment in the BioMAP Diversity Plus: 3C Assay (AID 2283023); settings: primary human endothelial cells (HUVEC);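 also: fitted both ways against DMSO so a hit may be signal rise or drop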
Outline: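 Absorbance at 560 nm of sulforhodamine B-stained (0.1%) total protein served as a cytotoxicity readout in human umbilical vein endothelial cells, 24 h after chemical treatment. Signal was fitted bidirectionally relative to DMSO.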

[3] = read-out: Matrix Metallopeptidase 1 (MMP1), MMP1 (gene 4312); assay: BSK_BE3C_MMP1: BioMAP Diversity Plus: BE3C Assay for Matrix Metallopeptidase 1 (MMP1) Biomarker Activity (AID 2283024); settings: primary human bronchial epithelial cells; actives raise or lower the signal
Outline: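 Primary human bronchial epithelial cells were dosed with test chemicals, and MMP1 levels were measured by ELISA 24 h later. Data were fitted bidirectionally against DMSO as the negative control and activity baseline.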

[4] = BSK_3C_Vis: BioMAP Diversity Plus: 3C Assay for Morphology Visualization (AID 2283025); settings: primary human endothelial cells (HUVEC);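 also: fitted both ways so gain or loss versus DMSO counts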
Outline: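 Human umbilical vein endothelial cells in the 3C system were imaged by light microscopy 24 h after chemical dosing to record cell morphology. Activity was fitted bidirectionally against DMSO as negative control and baseline; the endpoint serves as a background control.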

[5] = read-out: Pselectin, SELP (gene 6403); assay: BSK_4H_Pselectin: BioMAP Diversity Plus: 4H Assay for Pselectin Biomarker Activity (AID 2283026); settings: primary human endothelial cells (HUVEC); actives raise or lower the signal
Outline: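 Primary human umbilical vein endothelial cells were exposed to test chemical for 24 h, then cell-surface P-selectin was quantified by ELISA. Activity was fitted bidirectionally against DMSO as negative control and baseline.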

[6] = BSK_4H_SRB: Viability Assessment in the BioMAP Diversity Plus: 4H Assay (AID 2283027); settings: primary human endothelial cells (HUVEC);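 also: cells exposed to compound for 24 h before staining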;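 as to AC50: curves fitted both ways versus DMSO so AC50 may be loss or gain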
Outline: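 Human umbilical vein endothelial cells, 24 h after chemical dosing; total protein measured by 0.1% sulforhodamine B staining after 10% TCA fixation, read at 560 nm. Bidirectional fitting against DMSO.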

[7] = BSK_BE3C_SRB: Viability Assessment in the BioMAP Diversity Plus: BE3C Assay (AID 2283028); settings: primary human bronchial epithelial cells;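 as to AC50: fitted both ways so AC50 may mark signal gain or loss versus DMSO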
Outline: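 Cells (human bronchial epithelial, primary) are treated with chemicals, and after 24 h the parallel cultures are fixed in 10% TCA. These are then stained with 0.1% SRB and read at 560 nm. Gain or loss of signal is fitted relative to DMSO.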

[8] = read-out: Urokinase-type plasminogen activator receptor (uPAR), PLAUR (gene 5329); assay: BSK_4H_uPAR: BioMAP Diversity Plus: 4H Assay for Urokinase-type plasminogen activator receptor (uPAR) Biomarker Activity (AID 2283030); settings: primary human endothelial cells (HUVEC); actives raise or lower the signal
Outline: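 Cell-surface uPAR ELISA signal, measured 24 h after dosing human umbilical vein endothelial cells, was analyzed with bidirectional fitting relative to DMSO. Parallel SRB staining of total protein tracked overt cytotoxicity.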

[9] = read-out: Vascular endothelial growth factor receptor 2 (Homo sapiens) (UniProt P35968); assay: BSK_4H_VEGFRII: BioMAP Diversity Plus: 4H Assay for Vascular endothelial growth factor receptor 2 (VEGFR2) Biomarker Activity (AID 2283031); settings: primary human endothelial cells (HUVEC); actives raise or lower the signal
Outline: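 ELISA read-out of VEGFRII in primary human umbilical vein endothelium, taken 24 h after chemical treatment. Responses are expressed relative to DMSO, with bidirectional fitting.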

[10] = read-out: Human Leukocyte Antigen - DR isotype (HLADR), HLA-DRA (gene 3122); assay: BSK_BE3C_HLADR: BioMAP Diversity Plus: BE3C Assay for Human Leukocyte Antigen - DR isotype (HLADR) Biomarker Activity (AID 2283032); settings: primary human bronchial epithelial cells; actives raise or lower the signal
Outline: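 Human primary bronchial epithelial cells in the BE3C system were exposed to chemicals for 24 h, after which HLA-DR levels were quantified by ELISA. Activity was fitted bidirectionally, gain or loss of signal, against DMSO as negative control and baseline.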

[11] = read-out: Vascular cell adhesion molecule 1 (VCAM1), VCAM1 (gene 7412); assay: BSK_4H_VCAM1: BioMAP Diversity Plus: 4H Assay for Vascular cell adhesion molecule 1 (VCAM1) Biomarker Activity (AID 2283033); settings: primary human endothelial cells (HUVEC); actives raise or lower the signal
Outline: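 Primary human umbilical vein endothelial cells were exposed to chemicals for 24 h, after which VCAM-1 was quantified by ELISA. Responses were fitted bidirectionally against DMSO as negative control and activity baseline.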

[12] = read-out: Interferon-gamma inducible Protein 10 (IP10), CXCL10 (gene 3627); assay: BSK_BE3C_IP10: BioMAP Diversity Plus: BE3C Assay for Interferon-gamma inducible Protein 10 (IP10) Biomarker Activity (AID 2283034); settings: primary human bronchial epithelial cells; actives raise or lower the signal
Outline: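 Human primary bronchial epithelial cells were exposed to chemicals for 24 hours, after which IP-10 levels were measured by ELISA. Data were fitted bidirectionally against DMSO, which served as the negative control and activity baseline.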

[13] = read-out: Monokine induced gamma interferon (MIG), CXCL9 (gene 4283); assay: BSK_BE3C_MIG: BioMAP Diversity Plus: BE3C Assay for Monokine induced gamma interferon (MIG) Biomarker Activity (AID 2283035); settings: primary human bronchial epithelial cells; actives raise or lower the signal
Outline: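 Primary human bronchial epithelial cells treated for 24 h; MIG levels measured by ELISA, fitted bidirectionally versus DMSO. Parallel SRB total-protein staining assessed cytotoxicity.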

[14] = read-out: Transforming growth factor beta 1 (TGFb1), TGFB1 (gene 7040); assay: BSK_BE3C_TGFb1: BioMAP Diversity Plus: BE3C Assay for Transforming growth factor beta 1 (TGFb1) Biomarker Activity (AID 2283036); settings: primary human bronchial epithelial cells; actives raise or lower the signal
Outline: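 Human primary bronchial epithelial cells (BE3C system) were dosed with chemical and TGF-b1 levels measured by ELISA at 24 h. Activity was fitted bidirectionally relative to DMSO negative control as baseline.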

[15] = read-out: urokinase plasminogen activator (uPA), PLAU (gene 5328); assay: BSK_BE3C_uPA: BioMAP Diversity Plus: BE3C Assay for urokinase plasminogen activator (uPA) Biomarker Activity (AID 2283038); settings: primary human bronchial epithelial cells; actives raise or lower the signal
Outline: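 Bronchial epithelial cells (human, primary); chemical 24 h; uPA by ELISA; bidirectional fit vs DMSO. SRB (0.1%, after 10% TCA fixation, 560 nm) in parallel cultures for cytotoxicity.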

[16] = read-out: Urokinase-type plasminogen activator receptor (uPAR), PLAUR (gene 5329); assay: BSK_BE3C_uPAR: BioMAP Diversity Plus: BE3C Assay for Urokinase-type plasminogen activator receptor (uPAR) Biomarker Activity (AID 2283039); settings: primary human bronchial epithelial cells; actives raise or lower the signal
Outline: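 Primary human bronchial epithelial cells were dosed with chemical and harvested 24 h later; uPAR was quantified by ELISA. Activity was fitted bidirectionally against DMSO as negative control and baseline.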

[17] = read-out: Interleukin-6 (IL6), IL6 (gene 3569); assay: BSK_CASM3C_IL6: BioMAP Diversity Plus: CASM3C Assay for Interleukin-6 (IL6) Biomarker Activity for (AID 2283040); settings: primary human coronary artery smooth muscle cells; actives raise or lower the signal
[18] = read-out: Thrombomodulin, THBD (gene 7056); assay: BSK_3C_Thrombomodulin: BioMAP Diversity Plus: 3C Assay for Thrombomodulin Biomarker Activity (AID 2283029); settings: primary human endothelial cells (HUVEC); actives raise or lower the signal
Outline: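 Primary human umbilical vein endothelial cells (3C system) were exposed to chemical for 24 h, then thrombomodulin levels were measured by ELISA. Activity was fitted bidirectionally against the DMSO negative control as baseline.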

[19] = read-out: Plasminogen activator inhibitor-1 (PAI1), SERPINE1 (gene 5054); assay: BSK_BE3C_PAI1: BioMAP Diversity Plus: BE3C Assay for Plasminogen activator inhibitor-1 (PAI1) Biomarker Activity (AID 2283037); settings: primary human bronchial epithelial cells; actives raise or lower the signal
Outline: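 Human primary bronchial epithelial cells were exposed to chemical for 24 h, then PAI-1 was quantified by ELISA. Activity was fitted bidirectionally relative to the DMSO negative control baseline.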

Measured: AC50

COC(=O)CCC(=O)OC
inactive: [1] | [2] | [3] | [4] | [5] | [6] | [7] | [8] | [9] | [10] | [11] | [12] | [13] | [14] | [15] | [16] | [17]

c1ccc2occc2c1
inactive: [1] | [3] | [4] | [5] | [6] | [7] | [18] | [8] | [9] | [10] | [11] | [12] | [13] | [14] | [19] | [15] | [16] | [17]

O=C(Oc1ccccc1)c1cccc(C(=O)Oc2ccccc2)c1
inactive: [1] | [3] | [4] | [5] | [6] | [7] | [8] | [9] | [10] | [11] | [12] | [13] | [14] | [19] | [15] | [16] | [17]

CCCCCCCCCCCCCCOS(=O)(=O)O
active: [3] 31.8 µM | [7] 21.2 µM | [18] 33.8 µM | [10] 20 µM | [11] 20 µM | [12] 17.4 µM | [13] 34.2 µM | [14] 30.5 µM | [19] 20 µM | [15] 28.6 µM | [16] 16.1 µM
inactive: [1] | [4] | [5] | [6] | [8] | [9] | [17]

CN(C)C(=O)NC1(c2ccccc2)CCN(CCC[C@]2(c3ccc(Cl)c(Cl)c3)CCCN(C(=O)c3ccccc3)C2)CC1
active: [2] 6.65 µM | [4] 9.81 µM
inactive: [1] | [3] | [5] | [6] | [7] | [8] | [9] | [10] | [11] | [12] | [13] | [14] | [19] | [15] | [16] | [17]

COC(=O)[C@H]1[C@H]2C[C@@H]3c4[nH]c5cc(OC)ccc5c4CCN3C[C@H]2C[C@@H](OC(=O)c2cc(OC)c(OC)c(OC)c2)[C@@H]1OC
inactive: [1] | [3] | [7] | [18] | [9] | [10] | [13] | [16] | [17]
active: [2] 24.9 µM | [5] 25.6 µM | [6] 22.5 µM | [11] 8.36 µM

O=C1O[C@H]([C@H](O)CO)C(O)=C1O
inactive: [1] | [3] | [4] | [5] | [6] | [7] | [8] | [9] | [10] | [11] | [12] | [13] | [14] | [15] | [16] | [17]

CN(C)CCCN(C)CCCN(C)C
inactive: [1] | [2] | [3] | [4] | [5] | [6] | [7] | [8] | [9] | [10] | [11] | [12] | [13] | [14] | [15] | [16] | [17]

NC(=Nc1ccccc1)Nc1ccccc1
inactive: [1] | [2] | [3] | [4] | [6] | [7] | [18] | [8] | [9] | [10] | [11] | [12] | [13] | [14] | [15] | [16] | [17]

O=C1NC(=O)C(c2ccccc2)(c2ccccc2)N1
inactive: [1] | [4] | [5] | [6] | [7] | [18] | [8] | [9] | [10] | [11] | [12] | [13] | [14] | [15] | [16] | [17]

CC(C)c1cccc(C(C)C)c1
inactive: [1] | [3] | [4] | [5] | [6] | [7] | [8] | [9] | [10] | [11] | [12] | [13] | [14] | [19] | [15] | [16] | [17]

OCC(CO)n1cnc(-c2ccc(F)cc2)c1-c1ccnc(Oc2ccccc2)n1
inactive: [1] | [4] | [5] | [6] | [7] | [8] | [9] | [10] | [11] | [12] | [13] | [14] | [16]
active: [3] 0.594 µM | [19] 1.29 µM | [15] 3.97 µM | [17] 0.654 µM

CCCCCCCCCCCCCCCCO
inactive: [1] | [3] | [4] | [5] | [6] | [7] | [18] | [8] | [9] | [10] | [11] | [12] | [13] | [14] | [19] | [15] | [16] | [17]

CC1=C(C)S(=O)(=O)CCS1(=O)=O
active: [4] 39 µM
inactive: [1] | [2] | [3] | [5] | [6] | [7] | [8] | [9] | [10] | [11] | [12] | [13] | [14] | [15] | [16] | [17]

O=C1OC(c2ccc(O)cc2)(c2ccc(O)cc2)c2ccccc21
active: [2] 28.6 µM | [3] 3.97 µM | [4] 37.5 µM | [5] 30.2 µM | [8] 14.3 µM | [10] 0.379 µM | [11] 30.8 µM | [13] 7.79 µM
inactive: [1] | [7] | [18] | [9] | [14] | [15] | [16] | [17]

CC(=O)OC1CC(C)OC(C)O1 (centres undefined)
inactive: [1] | [2] | [3] | [4] | [5] | [6] | [7] | [8] | [9] | [10] | [11] | [12] | [13] | [14] | [15] | [16] | [17]
